Here are results for 107 sequences from PubChem BioAssay AID1508600 (Functional Genomics Laboratory (NCATS/FGL), 2020).

The whole screen tested about 53,000 sequences, of which about 3,700 (7%) were called active. Only a selection was taken, and actives are over-represented in it overall. A number with no mark means an inactive call.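 The calls were made as follows: active = gene knockdowns whose robust z-score for IL-1 alpha signal is at least 2 or at most -2, so actives lie on both sides; inactive = the rest.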

The nature of the assay: Components of the Cytosolic LPS Sensing Pathway: Gene Identification via Genome-wide siRNA Screen.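 Also: robust z of the log signal after scaling to non-targeting control siRNA wells of the plate.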 As to conditions: RAW264.7 macrophages, IL-1a HTRF, actives lie on both sides, screened at 100 nM (by protocol), cells primed 5 h with Pam3CSK4 first. A digest of the protocol:
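Three distinct siRNAs per gene were tested singly at 100 nM in RAW264.7 macrophages. Following Pam3CSK4 priming and 24 hour LipidA transfection, IL-1a secretion was read by HTRF.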
On the technique in general: TR-FRET usually uses a lanthanide donor and a delayed reading to cut background.
GGAAGAAUCGUUUAUGACATT against Ppp4r2: the z-score is 0.73.
With GGAUCUGAAGCUGAUUACATT against Clca2, the z-score was 2.47 (active).
Consider GCCAGUCAUUCAGUAAAGUTT against Mysm1, for which the z-score is -1.15.
Regarding GGUGAUACGUAUUUUUUAGTT against Pan3, the z-score was -1.09.
On to GGCGAGCAUCGCUAUUGACTT against Zcrb1, for which the z-score was 0.734.
For CGAGAGCAUUAAUUACUUCTT against Sulf1, the z-score is 0.621.
GCUCGAGAGUACUGUAGGCTT against Kat8: the z-score is -2.41 (active).
Turning to GGCAGUGAGAGUCACAAGATT against Cdipt, the z-score was -1.74.
With GCUGGAUCCAUCUAAUUGCTT against Klhl12, the z-score is 0.0684.
The result for GCCUGAGGAUCUAUAGAUATT against Prss29 reads -1.36; that for GGACUUUCUAAGGGUAAAATT against Luzp1, -0.0646.
For the sequence GGAUUGUCAGCCAAGAAACTT against Uba7, the z-score is -0.085.
GGUGUGAUGCUUGAGUGUCTT against Skint3: the z-score is 2.08 (active).
Consider GGAAUCAUCUUUGUGGAGATT against Nudt22, for which the z-score was -0.733.
Under GGCGAUGAAGAAGUAAUUUTT against Appl2 stands -1.2.
Under “GGCUUUGAAGAAGAGCUUUTT against Atp6v0a4” stands -0.775; under GGAAUACCACAUGCUUUUGTT against Ldah, -0.288.
With GGUUUGUAAAGGUUAUGACTT against Nell2, the z-score was 0.0203.
For GGACCACCUAAGUUUAAGCTT against Pde6g, the z-score was -0.557.
The result for GGACUGGAAAAUAUCAAACTT against Spata5 reads 2.04 (active); that for CCUGGUCAAUCGAUUCAUATT against 5330416C01Rik, -0.12; that for GGUGGAGAGAAAGAGAAAATT against Mcm8, 0.767.
For GGUUCAAUUCACAGAGCGCTT against Mrpl21, the z-score was 1.37.
Regarding GGCAGACUGCUGACAUAUGTT against Cd37, the z-score was -2.44 (active).
Regarding “GCCAAUAUUUGUUUUUGAGTT against Ranbp3l”, the z-score is 0.0685.
Turning to GCUAGCCAUGGUUACCCACTT against Slc39a3, the z-score is -0.818.
Take CCGUAGUAGAGAAAUUACATT against Exoc6: the z-score was 0.419.
In the case of GGUCAAGAUCCGAAGCUACTT against Cntn2, the z-score was -0.749.
The result for GGCUAAUGUAUCGUCUGAGTT against Asb16 reads 3.06 (active); that for GCAACACCUUAUGUUUCAUTT against Cab39, 1.68.
On to GGGUUGAUCCCUUUGAUUCTT against Pld4, for which the z-score is -0.268.
As to CCUUUCAUACCUUAGGUUATT against Slc25a44, the z-score was -0.42.
With GCCGGACUUCCCAUCUGUUTT against Srebf1, the z-score is -0.784.
Take GGAGAGCUAGCCUUAAUAATT against Bspry: the z-score was 4.21 (active).
Take GCUGUUUCAAAAGUCAUAUTT against Col11a1: the z-score was 1.96.
In the case of GGAUGAUUGCUGACGUGGATT against Bax, the z-score is 0.299.
In the case of GGAGAAAAAAUUCUUAUCCTT against Prmt2, the z-score was -0.31.
The result for CCUGAAAGAUGCUCUCUAUTT against Inpp4b reads 4.27 (active); that for GGAGAAUAAAACUUCCAGATT against Urod, -0.436; that for GCCCUUACAUAAUAGCUUGTT against Tacr2, 1.56.
Turning to CCGUUAGGUUUUUAUCCAATT against Ube2b, the z-score is 0.193.
Turning to GGAAGACUACAUAAGAGACTT against Cxcl9, the z-score was 0.103.
For GGCUAUGGACCGAAAGAUUTT against Dgcr6, the z-score was -1.42.
With AAGCUUCAACAUCAGUUUGTT against Olfr1392, the z-score was -1.54.
With CGAAGUGGUUUUAUGUACUTT against Cdkn2b, the z-score is -2.39 (active).
As for GCUUUUGCUACAAGUGUAUTT against Cop1, the z-score was -0.593.
Take CCUAAGAUGAUCGUAGGCUTT against Olfr1221: the z-score was -0.643.
In the case of GGAUCAAUUGACCACAAACTT against Magi3, the z-score was 0.164.
GGACUUAUCUCAUCCAAGATT against Gm9946: the z-score is 0.39.
On to GGUUCACUCUGAAGACACCTT against Pkig, for which the z-score was 0.0516.
Consider GGACAGCAUGAUCCUACAATT against Smr2, for which the z-score is -0.962.
With CCCUCAUGUUUCAUUUGUGTT against Glrx3, the z-score is -0.454.
The result for GGCUGUUGAACUUAAUCCCTT against Tomm70a reads -2.25 (active).
For GGAGAAAUGCCAUUGCGUCTT against Wnt3, the z-score is 0.169.
Take CGAUUACUGAACACUAUAUTT against Metap1: the z-score was 1.94.
As for GGAUGCAGCUAACAAUUACTT against Tuba8, the z-score is 1.05.
As to GGUGUCAUCCCUGAAAGAGTT against Tert, the z-score is 0.0314.
For GGAUCCUGAACGAAAAAGGTT against Med19, the z-score was -0.0986.
“GGUGAAGCUCACCAACAAUTT against Tbx20”: the z-score was 0.301.
Turning to GGAUCAAUGCACCUUCCAATT against Gpr85, the z-score was 1.61.
GCCUUCUUAAGCUCUGAGCTT against Dhrs13: the z-score is -2.97 (active).
As to GCAGGAGUAUUGCCAAGGATT against Csf1, the z-score was -0.404.
Under GGAGUAGAUUUAAAAGGCATT against 4933440M02Rik stands 0.145.
Take CCAAUCAACCCUCUAAGCATT against Nphp4: the z-score was 0.576.
The result for GGAAAGGAACUAGCAACGATT against Art3 reads -0.642.
As to GGAGACACAUAGGUGUAAATT against H2-T23, the z-score is 0.458.
Regarding GGAUGGCAGCUUUGACCUUTT against Cdc42ep2, the z-score is 0.566.
As to CGUAGGACUGAAUCAGCUUTT against Slc13a3, the z-score is -3.04 (active).
Regarding GGAUGCAGAUGCUGUGGACTT against S100a1, the z-score was -0.918.
The result for GGUAAAGCAAGAGAGUAUUTT against Hccs reads -0.629.
In the case of GGGAGAUUAAUCAAGAACUTT against Ccnc, the z-score was 0.809.
Regarding CCGUCAUCACUGAUCAGUUTT against Olfr684, the z-score is 2.7 (active).
As to CCCUGUAAGGUUGAUUGUGTT against Oog3, the z-score was 0.535.
Take GGAGAUCGAUGGAGACUUCTT against Sftpa1: the z-score is -0.773.
Regarding GGGAAAGAGUUUUACAAACTT against Ttc22, the z-score was 2.74 (active).
In the case of CGAGAUCAUCUCAAAUAUCTT against Man2a1, the z-score was -0.0408.
Take GGCCUACAUCAUUCACUCCTT against Olfr64: the z-score is -0.384.
As to CGAGCUUCGGAGGAAGUGATT against Zc3hav1l, the z-score is -0.743.
Regarding UUUACUAGACCUGAUGGCUTT against Olfr815, the z-score was 0.732.
GCACAACAUACCCUGUGGUTT against Syn1: the z-score is -2.72 (active).
The result for GGAGAAAGCUCAGCAUACATT against Usp3 reads -0.484.
Turning to GGAUCAAGAAUUAAUGUCUTT against Nes, the z-score was -0.349.
The result for GGUCUUACCUUUUGAAAAATT against Mtbp reads 0.0999; that for GCGGCUCCAUCAGAAAAUGTT against Htatip2, 0.526; that for GGAGGCCAUCACACUUAGATT against 4933421I07Rik, -2.27 (active).
With GGCAGGAAAACUGCCAAUGTT against Gm6034, the z-score is 1.36.
Turning to GGUGGAAAGUGCAUAGACATT against Notch3, the z-score was 0.789.
Take “CGAGAGUCUAACCAAGUACTT against Arhgdib”: the z-score was -1.89.
As for CCAAUCGGUGAUCAAGAAATT against Tfap2e, the z-score is -0.525.
On to GGAUGAAGAAACAAGAAAGTT against Tmc1, for which the z-score is -2.46 (active).
The result for GUUCCCGUUCUACGAGAAGTT against Foxl2 reads 1.22; that for CCGUCGUCCUAGAAAAACCTT against Nsun7, -1.18.
As for GGUGGAAGGCUUUUUCUACTT against Olfr1104, the z-score was 1.63.
The result for “GGACACAGACACCAAACAATT against Kat2a” reads -1.71; that for GGUUUGUUUUUGUUCGUUUTT against Cytip, -0.067; that for GGAUCUUCAAUUCGUUGGUTT against Cachd1, 2.75 (active).
As for GCUGAAUCACUACCAGUCATT against Zfp462, the z-score is 1.27.
Regarding CCUUCCUUACCUACGUGAGTT against Nup88, the z-score is 1.71.
The result for GGAGAGAUCAUACACUUUGTT against BC048679 reads 0.43.
In the case of CCCUGUGAAAGUGUCAUAUTT against Pigq, the z-score was 1.28.
Consider GCAAGACGCACUGUUACUGTT against Fam214a, for which the z-score was 0.196.
Consider CCUCUAGAUAGUGUUAGAGTT against Smarcd1, for which the z-score was -2.19 (active).
For the sequence CCUCCCAGUACACUUGAAATT against Cox7a1, the z-score was 0.0752.
As for CCUUUUACACUCUAGUAUGTT against Ptger4, the z-score is -0.349.
Take CGGUUCCACUUCAAAUGACTT against Hsd17b2: the z-score was 0.72.
Turning to GGAAGAGGAGGAAAACUUGTT against Fam135b, the z-score is -0.653.
As to GGAGAAAGGAUUGUGUUUGTT against Clec10a, the z-score was 2.2 (active).
